In PubChem BioAssay (EPA / NIEHS):
Several values for one entry are separate records, joined by “and”; a condition that tells them apart may be missing. Equal entries are not always repeated. Some compounds were tested as several samples or in several runs, with calls that do not always agree. Activity calls are given as the source filed them. The calls were made as follows: active = hit-call score of the fitted dose curve at least 0.9, where 1 is the maximum; inactive = score below 0.9.

These compounds were tested on Matrix Metallopeptidase 9 (MMP9), MMP9 (gene 4318) (assay: BSK_BF4T_MMP9: BioMAP Diversity Plus: BF4T Assay for Matrix Metallopeptidase 9 (MMP9) Biomarker Activity (AID 2284276)). Settings: primary human bronchial epithelial cells with fibroblasts.
Experimental: BSK_BF4T is a cell-based, multiplexed-readout assay that uses bronchial epithelial cells and dermal fibroblasts, a human vascular primary cell, with measurements taken at 24 hours after chemical dosing in a microplate: 96-well plate.BSK_BF4T_MMP9 is an assay component measured in the BSK_BF4T assay. It measures MMP-9 antibody related to regulation of gene expression using ELISA technology.Data from the assay component BSK_BF4T_MMP9 was analyzed at the endpoint, BSK_BF4T_MMP9, in the positive analysis fitting direction relative to DMSO as the negative control and baseline of activity. Using a type of binding reporter, gain or loss-of-signal activity can be used to understand protein changes. To generalize the intended target to other relatable targets, this assay endpoint is annotated to the 'protease' intended target family, where the subfamily is 'matrix metalloproteinase'.
The levels of cell surface (or secreted, indicated by the prefix "s") biomarker endpoints were measured by ELISA. Overt cytotoxicity to cells in confluent adherent cultures (all systems other than the BT system) was assessed by measuring total protein levels using sulforhodamine B (SRB) staining in parallel cultures at the time of biomarker measurements, indicated as SRB endpoints. For proliferation assays for adherent cell types, individual cell types are cultured at sub-confluence and relative cell numbers quantified by SRB staining at time points optimized for each system (48 h: 3C and CASM3C systems; 72 h: BT and HDF3CGF systems; 96 h: SAg system). SRB was performed by staining cells with 0.1% SRB after fixation with 10% TCA and reading wells at 560 nm.Viability and proliferation of PBMC (T cells) was quantified by Alamar Blue reduction for the SAg and BT systems. For PBMC viability (referred to as PBMC Cytotoxicity within the assay endpoint names), cells were plated (75,000/well in a 96-well plate) and then chemical samples added for 1 h before addition of activators, SEB and TSST-1 (20 ng/mL final concentration each). Cells were incubated for 90 h. Then, Alamar Blue (20 uL/well) (Invitrogen, Cat DAL1100) was added for 6 h, and the plates were read with a fluorescence microplate reader at 546/580 nm (excitation/emission). For PBMC proliferation, cells were plated and activated as above but incubated for only 16 h prior to addition of Alamar Blue. Plates were read after 6 h.

Compound | outcome | AC50
FC(F)(F)C(F)(F)C(F)(F)C(F)(F)C(F)(F)C(F)(F)CC[Si](Cl)(Cl)Cl | inactive | 
O=C(Cl)C(F)(F)C(F)(F)C(F)(F)C(F)(F)C(F)(F)C(F)(F)F | inactive | 
NCC(F)(F)C(F)(F)C(F)(F)C(F)(F)C(F)(F)C(F)(F)F | inactive | 778 nM (active)
O=C(O)C(F)(F)OC(F)(F)C(F)(F)OC(F)(F)C(F)(F)OC(F)(F)F | inactive | 
OCC(F)(F)C(F)(F)C(F)(F)C(F)(F)C(F)(F)C(F)(F)CO | inactive | 
OCCCC(F)(F)C(F)(F)C(F)(F)C(F)(F)C(F)(F)C(F)(F)C(F)(F)C(F)(F)F |  | 30 µM (active) and 17.2 µM (active)
O=C(O)C(F)(F)C(F)(F)C(F)(F)OC(F)(F)F | inactive | 
NCC(F)(F)C(F)(F)C(F)(F)C(F)(F)C(F)(F)C(F)(F)C(F)(F)C(F)(F)F | inactive | 
NC(=O)C(F)(F)C(F)(F)C(F)(F)F | inactive | 
NS(=O)(=O)C(F)(F)C(F)(F)C(F)(F)C(F)(F)C(F)(F)C(F)(F)F | inactive | 
OCC(F)(F)C(F)(F)C(F)(F)CO | inactive | 
COC(F)(C(F)F)C(F)(F)F (stereo not given) | inactive | 
CCN(CCO)S(=O)(=O)C(F)(F)C(F)(F)C(F)(F)C(F)(F)C(F)(F)C(F)(F)C(F)(F)C(F)(F)F | inactive | 
OCC(O)CC(F)(F)C(F)(F)C(F)(F)C(F)(F)F (stereo not given) | inactive | 
CCOC(=O)CC(=O)C(F)(F)C(F)(F)F | inactive | 
CO[Si](C)(CCC(F)(F)C(F)(F)C(F)(F)C(F)(F)C(F)(F)C(F)(F)F)OC | inactive | 
C[Si](Cl)(Cl)CCC(F)(F)C(F)(F)C(F)(F)C(F)(F)C(F)(F)C(F)(F)F | inactive | 
C=CC(=O)OCCC(F)(F)C(F)(F)C(F)(F)C(F)(F)F | inactive | 
NC(=O)C(F)(F)C(F)(F)C(F)(F)C(F)(F)C(F)(F)C(F)(F)C(F)(F)F | inactive | 

Compound | outcome | AC50
O=C(Cl)C(F)(F)C(F)(F)C(F)(F)C(F)(F)C(F)(F)C(F)(F)C(F)(F)F | inactive | 18700 nM (active)
CNS(=O)(=O)C(F)(F)C(F)(F)C(F)(F)C(F)(F)C(F)(F)C(F)(F)C(F)(F)C(F)(F)F | inactive | 
O=C(O)CCC(F)(F)C(F)(F)C(F)(F)C(F)(F)C(F)(F)C(F)(F)C(F)(F)F | inactive | 
O=S(=O)(O)CCC(F)(F)C(F)(F)C(F)(F)C(F)(F)C(F)(F)C(F)(F)C(F)(F)C(F)(F)F | inactive | 
O=C(O)C(F)(F)C(F)(F)C(F)(F)C(F)(F)C(F)(F)C(F)(F)C(F)F | inactive | 
CN(C(=O)C(F)(F)C(F)(F)C(F)(F)F)[Si](C)(C)C | inactive | 
O=S(=O)(Cl)C(F)(F)C(F)(F)C(F)(F)C(F)(F)C(F)(F)C(F)(F)C(F)(F)C(F)(F)F |  | 49.2 µM (active) and 47.7 µM (active)
O=C(F)C1(F)C(F)(F)C(F)(F)C(F)(F)C(F)(F)C1(F)F | inactive | 
O=C(O)C(F)(F)C(F)(F)C(F)(F)OC(F)(C(F)(F)F)C(F)(F)F | inactive | 
O=C(O)C(F)(F)C(F)(F)C(F)(F)C(=O)O | inactive | 
C=C(C)C(=O)OCC(F)(F)C(F)(F)C(F)(F)C(F)F | inactive | 
FC(F)(F)C(F)(F)C(F)(F)C(F)(F)C(F)(F)C(F)(F)C(F)(F)CCI | inactive | 
NC(O)(C(F)(F)F)C(F)(F)F | inactive | 
NC(=O)C(F)(F)C(F)(F)C(F)(F)C(F)(F)C(N)=O | inactive | 
OCC(O)CC(F)(F)C(F)(F)C(F)(F)C(F)(F)C(F)(F)C(F)(F)C(F)(F)C(F)(F)F (stereo not given) | inactive | 
O=S(=O)(OCC(F)(F)F)C(F)(F)C(F)(F)C(F)(F)C(F)(F)F | inactive | 
OC(O)C(F)(F)C(F)(F)F | inactive | 
NC(=O)C(F)(F)C(F)(F)C(F)(F)C(F)F | inactive | 
OCC(F)(F)C(F)(F)C(F)(F)C(F)(F)C(F)(F)C(F)(F)C(F)(F)C(F)(F)CO |  | 27.6 µM (active) and 23.7 µM (active)
